Laboratory results from PubChem BioAssay AID1259421 (Broad Institute, 2018).
“And” between values parts separate entries of the source, which are not always exact repeats. Equal entries are not always repeated. About 610 (9.5%) of roughly 6,400 compounds were called active. No stated cut-off is given here; in the data, active means activity change below about -70%; inconclusive means no clear call, values can overlap the other calls; inactive means above that. What follows is part of a selection rich in actives, with near analogues and random picks from the rest. Where a structure was tested more than once in an assay, its records may differ in their call.

test: T. gondii ME49Luc in HeLa cells, luciferase assay, 72 h, no IFN-y (AID 1259421); details: stronger effect = lower value, concentration not given here

| SMILES | activity change, negative = inhibition |
| --- | --- |
| O=C(O)[C@H](O)[C@H](O)[C@@H](O)[C@H](O)[C@H](O)CO | 15.3% (inactive) and -2.15% (inactive) |
| COc1cc2nccc(Oc3ccc(NC(=O)Nc4cc(C)on4)c(Cl)c3)c2cc1OC | -84.5% (active) |
| C[C@@H]1C(=O)O[C@H]2[C@H](O)C34[C@H]5C[C@@H](C(C)(C)C)[C@]36[C@@H](OC(=O)[C@@H]6O)O[C@]4(C(=O)O5)[C@@]12O (some centres not stated) | 5.38% (inactive) |
| COc1ccc(CCN2CCN(CCCc3ccccc3)CC2)cc1OC | -27.2% (inactive) |
| CC(C)CC(NC(=O)OCC1c2ccccc2-c2ccccc21)C(=O)O (configuration not stated) | -4.74% (inactive) |
| COc1cc(SC)ccc1C(=O)N1CCC(Cc2ccccc2)CC1 | 36.5% (inactive) and 48.1% (inactive) |
| CC(C)=CCC/C(C)=C/COc1ccc2ccc(=O)oc2c1 | 17.8% (inactive) |
| CC(=O)O[C@H]1C(=O)[C@@]2(C)[C@H]([C@H](OC(=O)c3ccccc3)[C@]3(O)C[C@H](OC(=O)[C@H](O)[C@@H](NC(=O)c4ccccc4)c4ccccc4)C(C)=C1C3(C)C)[C@]1(OC(C)=O)CO[C@@H]1C[C@@H]2O | -84.9% (active) and -74.8% (active) |
| CCc1cc(Cl)c(OC)c(C(=O)NCC2CCCN2CC)c1O (configuration not stated) | 0.175% (inactive) |
| CC(C)(C)NCC(O)COc1nsnc1N1CCOCC1 (configuration not stated) | -0.1% (inactive) |
| COC(=O)Nc1nc2ccc(C(=O)c3ccccc3)cc2[nH]1 | -65.6% (inactive) and -76% (active) |
| CCCC(O)C(CC)CO (configuration not stated) | 5.56% (inactive) |
| N#C/C(=C/c1ccc(O)c(O)c1)C(N)=O | 7.91% (inactive) |
| CCOC(=O)[C@H](C)C[C@@H](Cc1ccc(-c2ccccc2)cc1)NC(=O)CCC(=O)O | 5.47% (inactive) |
| O=C(O)CN(CCN(CC(=O)O)CC(=O)O)CC(=O)O | 1.89% (inactive) |
| CC(C)OC(=O)[C@H](C)N[P@@](=O)(OC[C@H]1O[C@@H](n2ccc(=O)[nH]c2=O)[C@](C)(F)[C@@H]1O)Oc1ccccc1 | 5.02% (inactive) and 18.5% (inactive) |

| SMILES | activity change, negative = inhibition |
| --- | --- |
| C[C@]12CCC(=O)C=C1C=CC1C2CC[C@@]2(C)C1CC[C@@]21CCC(=O)O1 (some centres not stated) | 4.56% (inactive) and -4.95% (inactive) |
| CO[C@H]1C=CO[C@@]2(C)Oc3c(C)c(O)c4c(O)c(c5c(nc6cc(C)ccn65)c4c3C2=O)NC(=O)/C(C)=C\C=C/[C@H](C)[C@H](O)[C@@H](C)C(O)[C@@H](C)[C@H](OC(C)=O)[C@@H]1C (some centres not stated) | 2.45% (inactive) |
| CCOc1ccccc1N=Nc1c(C)[nH]n(-c2nc(-c3ccccc3)cs2)c1=O | -0.237% (inactive) |
| COC(=O)C(CCCN=C(N)N)NC(=O)CCCc1c(-c2ccccc2)[nH]c2c(F)cc(F)cc12 (configuration not stated) | 11.7% (inactive) |
| COc1cc(O)c(C(=O)c2ccccc2)cc1O | 6.03% (inactive) |
| CCN(CC)CCCCC1CCN(CC(=O)N2c3ccccc3C(=O)Nc3cccnc32)CC1 | 11.7% (inactive) and 11.5% (inactive) |
| Cn1cc(C(F)(F)F)nc1-c1ccc(OCC(O)CNCCOc2ccc(O)c(C(N)=O)c2)cc1 (configuration not stated) | 1.01% (inactive) |
| N#Cc1ccccc1OCC(O)CNCCNC(=O)Nc1ccccc1 (configuration not stated) | 10.2% (inactive) and -13.2% (inactive) |
| CN1CC[C@@H](c2c(O)cc(O)c3c(=O)cc(-c4ccccc4Cl)oc23)[C@@H]1CO | -78.4% (active) |
| CC(C)(C)NCC(O)COc1cccc2c1CCCC2=O (configuration not stated) | 12.5% (inactive) and -6.73% (inactive) |
| COc1cc([C@@H]2c3cc4c(cc3[C@@H](O[C@@H]3O[C@@H]5CO[C@@H](C)O[C@H]5[C@H](O)[C@H]3O)[C@H]3COC(=O)[C@H]23)OCO4)cc(OC)c1O | -10.1% (inactive) and -3.38% (inactive) and 9.65% (inactive) |
| COc1ccc(CCNCC(O)COc2cccc(C)c2)cc1OC (configuration not stated) | 9.54% (inactive) |
| CCC1OC(=O)[C@H](C)C(=O)[C@H](C)[C@@H](OC2O[C@H](C)C[C@H](N(C)C)[C@H]2O)[C@](C)(OC)C[C@@H](C)C(=O)[C@@H](C)[C@@H]2N(CCCCn3cnc(-c4cccnc4)c3)C(=O)O[C@]12C (some centres not stated) | -0.624% (inactive) |
| COc1cc2ncnc(Oc3cccc(NC(=O)Nc4cc(C(C)(C)C(F)(F)F)on4)c3)c2cc1OC | -78.4% (active) |
| CCn1c(=O)[nH]c2ccccc21 | 10.3% (inactive) and 2.46% (inactive) |
| C[C@@H](NCCCc1cccc(C(F)(F)F)c1)c1cccc2ccccc12 | 58.2% (inactive) |
